Measured values: PubChem BioAssay (NCATS)
Active and inactive are the calls of the source. Entries that show only a call come without a potency. Calls follow the shape of the dose curve; as a rule, active = well fitted curve in the direction sought with a large enough effect; inconclusive = small, poorly fitted or top-dose-only effect, or another doubt; inactive = no such curve, though single readings can be large or run the other way.

Each compound was assayed against Hexokinase-4 (Homo sapiens) + Glucokinase regulatory protein (Homo sapiens) (UniProt P35557+Q14397) (assay: qHTS assay for inhibitors of recombinant human GCK-GKRP interaction: Diaphorase-coupled assay (AID 743205)). Conditions: G6PDH/diaphorase resorufin fluorescence; series mostly up to 57.5 µM.
Hexokinase-4 (Homo sapiens) + Glucokinase regulatory protein (Homo sapiens), sequence (P35557 whole entry, looked up): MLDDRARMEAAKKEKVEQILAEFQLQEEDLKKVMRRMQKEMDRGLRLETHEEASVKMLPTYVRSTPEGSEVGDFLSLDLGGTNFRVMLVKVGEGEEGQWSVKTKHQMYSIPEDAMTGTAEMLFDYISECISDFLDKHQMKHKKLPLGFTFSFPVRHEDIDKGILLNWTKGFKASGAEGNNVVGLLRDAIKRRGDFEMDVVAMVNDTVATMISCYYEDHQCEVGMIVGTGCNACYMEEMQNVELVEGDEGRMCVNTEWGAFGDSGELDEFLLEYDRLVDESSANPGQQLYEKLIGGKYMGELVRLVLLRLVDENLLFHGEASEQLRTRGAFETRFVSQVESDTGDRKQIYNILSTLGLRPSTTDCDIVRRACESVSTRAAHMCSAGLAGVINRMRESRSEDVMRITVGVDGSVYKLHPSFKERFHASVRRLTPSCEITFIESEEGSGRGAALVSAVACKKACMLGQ
Hexokinase-4 (Homo sapiens) + Glucokinase regulatory protein (Homo sapiens), sequence (Q14397 whole entry, looked up): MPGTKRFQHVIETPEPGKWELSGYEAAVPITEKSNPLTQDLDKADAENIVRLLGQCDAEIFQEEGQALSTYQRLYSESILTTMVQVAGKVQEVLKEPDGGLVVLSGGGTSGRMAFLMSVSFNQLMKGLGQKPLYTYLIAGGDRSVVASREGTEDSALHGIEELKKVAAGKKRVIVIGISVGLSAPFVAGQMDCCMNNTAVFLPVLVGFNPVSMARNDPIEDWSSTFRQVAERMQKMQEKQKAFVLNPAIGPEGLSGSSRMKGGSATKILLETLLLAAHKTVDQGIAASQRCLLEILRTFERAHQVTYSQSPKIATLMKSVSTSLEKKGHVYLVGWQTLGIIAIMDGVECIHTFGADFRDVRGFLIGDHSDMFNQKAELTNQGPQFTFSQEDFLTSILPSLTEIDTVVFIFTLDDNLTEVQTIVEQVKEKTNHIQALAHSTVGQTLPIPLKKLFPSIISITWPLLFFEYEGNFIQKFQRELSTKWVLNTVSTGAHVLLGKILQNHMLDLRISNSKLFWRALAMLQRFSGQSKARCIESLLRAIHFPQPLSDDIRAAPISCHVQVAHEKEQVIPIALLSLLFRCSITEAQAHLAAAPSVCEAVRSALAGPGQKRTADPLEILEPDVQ
Summary of the method: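 GST-GCK (10 nM) with FLAG-GKRP (10 nM), 5 mM glucose and 0.4 mM ATP in pH 7.6 Hepes; compounds preincubated 20 min with substrate. G6PDH/diaphorase coupling converts resazurin to resorufin, read kinetically (ex 525/em 590 nm) for 30 min.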
Potency is read from the fitted curve at half-maximal effect.

Row | Structure (SMILES) | Potency
1 | O=C(O)C1CCNCC1 | inactive
2 | Cc1cc2c(cc1Cl)N(C(=O)Nc1ccnc3ccccc13)CC2 | inactive
3 | C=CCn1c(=O)c2c(nc(-c3ccc(S(=O)(=O)O)cc3)n2C)n(C)c1=O | inactive
4 | O=c1cc(O)cc(/C=C/c2ccc(O)c(O)c2)o1 | inactive
5 | [Li+] | inactive
6 | N=C(N)c1ccccc1 | inactive
7 | CC(=O)/C(C)=N/O | inactive
8 | NC/C=C\C(=O)O | inactive
9 | CC(=O)O[C@H]1Cc2ccccc2N(C(N)=O)c2ccccc21 | inactive
10 | CN1CCC2(CCN3CCc4c(oc5ccccc45)C3C2)N(C)C1=O (stereo unspecified) | inactive
11 | O=C(O)c1cccnc1C(=O)O | inactive
12 | CCCCOc1cc(CC2CNC(=O)N2)ccc1OC (stereo unspecified) | inactive
13 | O=C(O)C1=CC(=C(c2ccc(O)c(C(=O)O)c2)c2ccc(O)c(C(=O)O)c2)C=CC1=O | 25.1 µM (active)
14 | c1ccc(C(NCc2cccnc2)(c2ccccc2)c2ccccc2)cc1 | inactive
15 | CCN1C(=O)C=CC1=O | inactive
16 | C#CC(N)CCC(=O)O (stereo unspecified) | inactive
17 | CC(=O)N[C@@H](Cc1c[nH]c2ccccc12)C(=O)OCc1cc(C(F)(F)F)cc(C(F)(F)F)c1 | inactive
18 | NC(Cc1cccc(-c2ccccc2CP(=O)(O)O)c1)C(=O)O (stereo unspecified) | inactive
19 | CC(=O)O[C@H]1CC2(C)[C@@H](C[C@@H](O)[C@H]3[C@@]4(C)CC[C@@H](O)[C@@H](C)[C@@H]4CC[C@@]32C)C1=C(CCC=C(C)C)C(=O)O (stereo partly specified) | inactive
20 | COc1ccccc1N1CCN(CCCNc2c(C)c(=O)n(C)c(=O)n2C)CC1 | inactive
21 | N[C@H]1CONC1=O | inactive
